For experiment [1], the system named is Sporothrix brasiliensis CBS 133006. Kind of experiment: growth inhibition relative to untreated control; higher = more growth inhibition (more antifungal activity), active = 80 or more; extreme values may be limits of the assay. Particulars: 1 µM; 48 h. A digest of the protocol:
(§1)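 The reported figure is percent growth inhibition relative to untreated cells, from quadruplicate runs. Yeast-form cells of the reference isolates at 1 x 10^5 CFU/ml were exposed to library compounds at a final 1 μM for 48 h at 35°C in 5% CO2, and growth was assessed by microscopy and spectrophotometric readings.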

For experiment [2], the system named is Sporothrix schenckii ATCC 32286. The description is as above. Conditions: 1 µM; 48 h. A digest of the protocol:
as §1

A number with no mark means an inactive call.

Take `Cc1noc(C)c1C(=O)N1CCCC(c2[nH]c3c(C)cccc3c2-c2ccncc2)C1` (stereo not drawn): the growth inhibition was 7.5% in experiment [1] and 14% in experiment [2].
Take `Cc1cc(NCC(C)C)c2[nH]nc(-c3ccccc3)c2n1`: the growth inhibition in experiment [1] was 4.5%; in experiment [2], 0.75%.
The matching figures for `COc1cc(C2=NCCN2)cc2cc(-c3ccc(C4=NCCN4)cc3)oc12`: 17% and 4.25%.
As for `CCCc1ccc(S(=O)(=O)Nc2ccc(CN3CCN(CC4CC4)CC3)cc2)cc1`, the growth inhibition is 25.5% in experiment [1] and 2.25% in experiment [2].
As to `CC(C)n1nc(-c2cc3c(Cl)cccc3[nH]2)c2c(N)ncnc21`, the growth inhibition in experiment [1] was 15%; in experiment [2] it was 16.8%.
As for `CN1CCN(CCCOc2ncc(Nc3ncc(-c4ccc(C(F)(F)F)c(F)c4)nc3C(N)=O)cn2)CC1`, the results for the growth inhibition in experiment [1] and in experiment [2] were 12.5% and 0%, respectively.
The matching figures for `Cc1cccc(NC(=O)c2cc(S(=O)(=O)N(C)c3ccc(F)cc3)ccc2Cl)n1`: 4.25% and 8.25%.
In the case of `Cc1ccc2[nH]c3c(NCCN(C)C)ncnc3c2c1`, the growth inhibition in experiment [1] was 2%; in experiment [2], 0%.
In the case of `CCn1ncc2c(NC3CCOCC3)c(CNC(=O)c3ccnn3C)c(C)nc21`, the growth inhibition was 4.25% in experiment [1] and 0% in experiment [2].
The matching figures for `O=C(Nc1ccccc1-c1nc2c(C(=O)O)cccc2o1)c1ccccc1`: 1% and 0%.
The matching figures for `O=C(Nc1cccc(Cl)c1)c1cnc(N2CCN(c3ccncc3)CC2)c(Cl)c1`: 0.75% and 1.5%.
With `O=C(Nc1cnc2ccccc2c1)c1cccc(-n2cnnn2)c1`, the growth inhibition in experiment [1] is 0%; in experiment [2], 4.75%.
Consider `O=C(Nc1c(O)cccc1-c1nc2c(C(=O)O)cccc2o1)c1cc(-c2ccccc2)on1`, for which the values for the growth inhibition in experiment [1] and in experiment [2] were 38.2% and 3.75%, respectively.
Regarding `CNc1nnc(Sc2cnn(-c3ccccc3)c(=O)c2Cl)s1`, the growth inhibition in experiment [1] is 6%; in experiment [2], 0%.
For `Clc1ccc(CCNc2cc(-c3ccccc3)nc3ncnn23)cc1`, in that order: 9.75% and 18.2%.
For `CCC(NC(=O)c1ccccc1NC(=O)c1ccc(C)cc1)C(=O)OC` (stereo not drawn), in that order: 10% and 5.75%.
For `O=C(NC1=NCCS1)c1sc2cc(F)ccc2c1Cl`, in that order: 0.75% and 0%.
As for `O=C(NCCc1ccccc1)c1cc(-c2cccnc2)cnc1NCC1CC1`, the growth inhibition in experiment [1] and in experiment [2] was 0% each time.
For the molecule `CC(=O)N(CCN(C(=O)c1ccc(F)cc1)c1ccccc1)c1ccccc1`, the growth inhibition in experiment [1] was 13%; in experiment [2], 0%.
For `COc1ccc(Cn2cnc3c(-c4ccco4)nc(Cl)nc32)cc1`, in that order: 15.8% and 17.8%.
On to `CCc1nc2ccc(Cl)cn2c1C(=O)NCc1ccc(N2CCC(c3ccc(OC(F)(F)F)cc3)CC2)cc1`, for which the results for the growth inhibition in experiment [1] and in experiment [2] were 10.2% and 2.25%, respectively.
Turning to `N=C(N)c1ccc(OCCCCCOc2ccc(C(=N)N)cc2)cc1`, the values for the growth inhibition in experiment [1] and in experiment [2] were 93.5% (active) and 72%, respectively.
Take `COc1ccc2nc(C)cc(OCC(=O)NCc3ccccc3)c2c1`: the results for the growth inhibition in experiment [1] and in experiment [2] were 1.75% and 14.8%, respectively.
Consider `NCC(=O)N1CCn2c(nc(-c3ccccc3)c2Nc2ccc3c(c2)OCO3)C1`, for which the results for the growth inhibition in experiment [1] and in experiment [2] were 0% and 0.5%, respectively.
For the molecule `CC(C)(C)OC(=O)N1CCN(c2nccc(-c3ccc(-c4ccc(Cl)cc4)s3)n2)CC1`, the growth inhibition in experiment [1] was 8%; in experiment [2] it was 1%.
For `COc1ccc(C2=NN(C3CCCCCC3)C(=O)C2(C)C)cc1OCCCCOc1ccc(-c2nn[nH]n2)cc1`, in that order: 6.25% and 0%.
`CC(=O)N1CCN(c2ccc(Oc3ccc(Cl)cc3O)cc2)CC1`: the growth inhibition in experiment [1] is 3.5%; in experiment [2] it was 0.75%.
The matching figures for `O=C(NCCc1ccn(-c2ccccc2)n1)C1CCCCC1`: 11.5% and 6.25%.
For the molecule `CC(C(=O)Nc1ccc2oc(-c3ccncc3)nc2c1)c1ccccc1` (stereo not drawn), the growth inhibition in experiment [1] is 15.2%; in experiment [2], 0.5%.
For `Cc1cccc(-c2nc(Nc3ccncn3)c3sccc3n2)n1`, in that order: 1% and 9.75%.
On to `CNc1cc(C)nc(C2CN(C(=O)c3n[nH]c4ccccc34)CCO2)c1` (stereo not drawn), for which the growth inhibition was 5.75% in experiment [1] and 4.5% in experiment [2].
In the case of `O=S(=O)(c1ccc(Cl)cc1)N1CCN(C(=S)NCc2ccco2)CC1`, the growth inhibition in experiment [1] is 0%; in experiment [2], 12%.
As to `CCC(Sc1nc2ccccc2o1)C(=O)Nc1nnc(C)s1` (stereo not drawn), the growth inhibition in experiment [1] is 16%; in experiment [2], 3.25%.
With `CCCCN(CCCC)c1c(C#N)cc(S(=O)(=O)Nc2ccccc2)cc1C#N`, the growth inhibition in experiment [1] is 9.25%; in experiment [2], 23.8%.

The values above are taken from the supplement of paper PMC7556523.
